Source: PubChem BioAssay (National Center for Advancing Translational Sciences (NCATS))
The list is not random: actives were taken first. Their share in the collection is about 3.3%.
Sm TGR inh = blocks Schistosoma mansoni thioredoxin glutathione reductase | Potency, µM (titrated, usually from 114 µM), hits mostly inhibitors | AID 485364 | actives 3% (n = 360,000) | Q962Y6 | purified TGR, DTNB reduction, TNB absorbance 405 nm; note: nearly all actives have a fitted effect of over 60% in size
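First, TGR (20 nM dispensed) and NADPH were mixed with compound. Second, a 15 min room-temperature incubation followed. Third, further NADPH and then DTNB were added to start the reaction. Finally, TNB absorbance was monitored kinetically.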
AmpC detergent = blocks E. coli AmpC beta-lactamase in detergent assay | Potency, µM (top dose mostly 114 µM), usual class: inhibitors | actives 0.041% (n = 370,000) | P00811 | AmpC hydrolysis of nitrocefin, absorbance 480 nm, 0.01% Triton; note: nearly all actives have a fitted effect of over 25% in size
Target sequence (P00811 whole entry, looked up): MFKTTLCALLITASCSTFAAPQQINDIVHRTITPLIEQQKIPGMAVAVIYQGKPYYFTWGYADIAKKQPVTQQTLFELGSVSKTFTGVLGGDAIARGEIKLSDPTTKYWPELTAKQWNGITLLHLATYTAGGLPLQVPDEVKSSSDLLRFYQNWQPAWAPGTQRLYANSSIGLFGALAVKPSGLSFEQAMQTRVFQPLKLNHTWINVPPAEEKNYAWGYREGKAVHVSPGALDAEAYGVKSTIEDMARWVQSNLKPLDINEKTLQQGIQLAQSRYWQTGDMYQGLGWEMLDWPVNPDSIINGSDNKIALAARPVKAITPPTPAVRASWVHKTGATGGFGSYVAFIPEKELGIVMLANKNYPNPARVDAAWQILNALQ
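20 mM phosphate pH 7.0 + 0.01% (detergent screen) or 0.0001% Triton X-100; 5.3 nM AmpC reagent; cpd preinc 15 min RT; nitrocefin (800 uM stock) to start; A480 q20 s × 4 min; Activity was normalised to no-enzyme and no-compound control wells.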
AmpC no deterg = inhibitors of E. coli AmpC beta-lactamase without detergent; AmpC nitrocefin hydrolysis, absorbance 480 nm, 0.0001% Triton; AID 485341; actives 0.52% (n = 330,000); P00811; Potency, µM (series often up to 57.1 µM), actives largely listed as inhibitors; note: nearly all actives have a fitted effect of over 20% in size
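20 mM phosphate pH 7.0 + 0.01% (detergent screen) or 0.0001% Triton X-100; 5.3 nM AmpC reagent; cpd preinc 15 min RT; nitrocefin (800 uM stock) to start; A480 q20 s × 4 min; Activity was normalised to no-enzyme and no-compound control wells.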
Hits are given with their value; - = inactive; ? = inconclusive; . = not tested or not shown; [ ] = remark or other dose. Calls come from the whole dose curve; as a rule, active = well fitted curve in the direction sought with a large enough effect; inconclusive = small, poorly fitted or top-dose-only effect, or another doubt; inactive = no such curve, though single readings can be large; an effect the other way counts as inactive or inconclusive.

SMILES | Sm TGR inh | AmpC detergent | AmpC no deterg
Cc1ccc(-c2sc(-c3cccnc3)nc2CC(=O)O)cc1 | 40µM | - | -
Cc1cccc(N2CCN(C(=O)Cn3c(=O)c4cccn4c4ccc(F)cc43)CC2C)c1 (stereo not drawn) | ? | - | .
O=C(NC1CCCCCC1)C1CCN(C(=O)N2CCOc3ccccc32)CC1 | - | - | .
CC(=O)c1cccc([N+](=O)[O-])c1 | - | - | -
N#CC1=C(N)Oc2cc(O)c(C=Nc3ccccc3)cc2C1c1ccccc1 (stereo not drawn) | - | - | -
O=C1CC(c2ccco2)CC(O)=C1C=NCC1CCNCC1 (stereo not drawn) | ? | - | -
COc1ccc(C(=O)OCC(=O)Nc2nc3c(F)c(F)c(F)cc3s2)cc1OC | - | - | -
O=C1c2cccc3c(O)ccc(c23)C(=O)N1Cc1ccco1 | 6.3µM | - | -
O=S(=O)(c1ccc(Br)cc1)c1nc(-c2ccco2)oc1NCC1CCCO1 (stereo not drawn) | 20µM | - | -
Cc1ccc(-c2noc(-c3ccccc3NC(=O)C3CC(=O)N(c4cccc(C)c4)C3)n2)cc1 (stereo not drawn) | - | - | .
CC(C)COC(=O)c1cc(-c2ccc(/C=N/n3cnnc3)o2)ccc1Cl | 22µM | - | -
CCN1CCN(c2oc(-c3ccc(COc4ccc(C)cc4)o3)nc2C#N)CC1 | - | - | .
O=C(/C=C/c1cccnc1)c1ccc(O)cc1 | 45µM | - | -
CN(CC(=O)NCc1ccco1)S(=O)(=O)c1ccc2c(c1)n(C)c(=O)c(=O)n2C | 40µM | ? | -
CC(C)=CC(=O)Nc1ccc(Cl)cc1 | - | - | -
O=C(NCc1ccccc1F)C(=O)NCC(c1cccs1)S(=O)(=O)c1cccs1 (stereo not drawn) | ? | - | .
Cc1ccccc1N(C(=O)Cn1nnc2ccccc21)C(C(=O)NCc1ccco1)c1ccncc1 (stereo not drawn) | ? | - | -
Cc1c(CNCc2ccc(OC(C)C)cc2)c(C(=O)O)c(C)n1Cc1ccc(Cl)cc1 | - | - | .
O=C(c1cc2n(n1)C(C(F)(F)F)CC(c1ccco1)N2)N1CCc2ccccc2C1 (stereo not drawn) | ? | - | -
COc1ccc2nc3sc(C(=O)N4CCN(c5ccc(F)cc5)CC4)cc3cc2c1 | - | - | .
COc1cc(OC)c(OC)cc1CNCc1ccc2c(c1)OCO2 | 44.7µM | - | -
CC(=O)n1cc([C@@H]2C=C(C(=O)N3CCN(Cc4ccc5c(c4)OCO5)CC3)O[C@H](OCCCCO)C2)c2ccccc21 | - | - | -
Cc1ccc(S(=O)(=O)N(CC(=O)Nc2c(C)cccc2C)c2cccc(Cl)c2)cc1 | - | - | .
CC(=O)Nc1ccc(N2C(=O)c3cccc4c(O)ccc(c34)C2=O)cc1 | ? | - | -
CC1(C)Cc2c(sc3c2c2ncnn2c2nnc(SCC(=O)NCc4ccco4)n32)CO1 | -[11.4 µM] | - | -
SMILES | Sm TGR inh | AmpC detergent | AmpC no deterg
Cc1cc(C)c(NC(=O)CSc2nc(=O)n(Cc3ccncc3)c3c2CCC3)c(C)c1 | - | - | .
Cc1ccc(S(=O)(=O)Nc2ccc3cn[nH]c3c2)cc1 | - | - | -
COc1ccc(-n2c(N)c(C(=O)NCc3ccco3)c3nc4ccccc4nc32)cc1 | 45µM | - | -
O=[N+]([O-])c1ccc(O)c(/C=N/NC(=S)Nc2ccc(Cl)cc2Cl)c1 | - | - | -
O=C(O)c1cc(-c2cc3ccccc3o2)nn1-c1ccccc1 | - | - | -
CCOC(=O)C1CCN(C(=O)C2CCN(c3nnc(C)c4c(C)n(-c5ccccc5)nc34)CC2)CC1 | - | - | .
O=C(Nc1ccccc1F)c1nc(S(=O)(=O)Cc2ccccc2F)ncc1Cl | 2.8µM | - | .
Cn1cnnc1SC1c2cccc3cccc(c23)C1NS(=O)(=O)c1ccccc1 (stereo not drawn) | - | - | -
O=C1NC2=C(CCc3ccccc32)C(c2ccc(Br)cc2)N1 (stereo not drawn) | 50µM | - | -
CCCOc1ccc(N)cc1N | 1.8µM | ? | -
COc1cc(C2C(C#N)=C(SC)NC3=C2C(=O)CCC3)ccc1O (stereo not drawn) | - | - | -
Cn1nc([N+](=O)[O-])nc1Sc1ccc(Cl)cc1 | ? | - | -
O=C(CN1C(=O)C2C3C=CC(C3)C2C1=O)NCc1ccco1 (stereo not drawn) | - | - | -
COc1ccc(CN2c3c(Br)cccc3C(=O)CS2(=O)=O)cc1 | . | . | 13µM
CCC1(CC)NC(=O)N(CC(=O)Nc2sc3c(c2C(N)=O)CCC3)C1=O | 45µM | - | -
CC(=O)N1CCC(N(Cc2ccc(C)o2)C(=O)Nc2cccc(C(F)(F)F)c2)CC1 | - | - | .
CCOC(=O)c1c(-c2ccc(C)o2)csc1NC(=O)CSc1nnc(C)s1 | ? | - | -
COc1ccccc1CNC(=O)CCCN1C(=O)CSc2c1c(C)nn2-c1ccccc1 | - | - | .
CCOc1ccc(S(=O)(=O)c2cn(C)c3ccccc3c2=O)cc1 | - | - | .
CCOC(=O)c1sc(N2C(=O)C(O)=C(C(=O)c3ccco3)C2c2ccc(C)o2)nc1C (stereo not drawn) | 7.9µM | - | -
Cc1cc(C(=O)N/N=C/c2ccc(N(C)C)o2)cs1 | ? | - | -
CCOc1ccc(NC(=O)C(CC)n2c(=O)c(-c3ccccc3NC(C)=O)nc3ccccc32)cc1 (stereo not drawn) | - | - | .
COc1ccc(-n2ccnc2SCC(=O)Nc2nnc(C)s2)cc1 | - | - | .
O=c1c(C(c2ccccc2)c2c(O)sc3ccccc3c2=O)c(O)sc2ccccc12 | ? | - | 16µM
O=C(NCc1ccccc1)C(=O)NCC(c1ccco1)S(=O)(=O)c1ccccc1 (stereo not drawn) | ? | - | .
SMILES | Sm TGR inh | AmpC detergent | AmpC no deterg
COc1ccc(C(=O)NC(=S)Nc2ccc(CN3CCOCC3)cc2)cc1OC | 20µM | - | -
Cc1cccc(NC(=O)CCCN2C(=O)c3ccccc3C2=O)n1 | - | - | -
O=C(/C=C/c1ccncc1)c1ccc2c(c1)OCCO2 | 45µM | - | -
O=C1[C@@H]2[C@H](C(=O)N1Cc1ccco1)[C@H]1C=C[C@@H]2C1 | 50µM | - | -
COc1cc(NC(=O)CSc2nc(C)c(C(=O)Nc3ccccc3)c(-c3ccc(OC)c(OC)c3)c2C#N)c(OC)cc1Cl | - | - | .
CC(C)(C)OC(=O)NCCc1nnc(SCc2ccccc2Cl)o1 | - | - | -
CC1Cc2cc(/C(O)=C3/C(=O)C(=O)N(Cc4ccco4)C3c3cccs3)ccc2O1 (stereo not drawn) | 35µM | - | -
CC(C)N1C(=O)C(O)(c2c[nH]c3ccccc23)c2ccccc21 (stereo not drawn) | - | - | .
COc1ccccc1CNC(=O)Cn1c(=O)ccc2cc(S(=O)(=O)N3CCCC3)ccc21 | - | - | .
CCOC(=O)C1=C(c2ccccc2)NC(SCC(=O)Nc2ccc(C)cc2)=C(C#N)C1c1ccco1 (stereo not drawn) | - | - | .
